# Legend:
# Experiment in all cases: DAPPL (digital affinity profiling via proximity ligation, sequencing); 10 mM Tris-HCl pH 7.5, 50 mM NaCl, 1 mM DTT, 4% glycerol, room temperature, 30 min; GST-TFs on glutathione beads, 16-mer random dsDNA library, 0.1% formaldehyde crosslink after washing; high values mean tight binding
# Conditions in all cases: protein: recombinant; tags: N-terminal GST; dsDNA, one strand shown
# FLI1 = biological target: T1, FLI1 (Homo sapiens, UniProt Q01543 1-452)
# T1 sequence: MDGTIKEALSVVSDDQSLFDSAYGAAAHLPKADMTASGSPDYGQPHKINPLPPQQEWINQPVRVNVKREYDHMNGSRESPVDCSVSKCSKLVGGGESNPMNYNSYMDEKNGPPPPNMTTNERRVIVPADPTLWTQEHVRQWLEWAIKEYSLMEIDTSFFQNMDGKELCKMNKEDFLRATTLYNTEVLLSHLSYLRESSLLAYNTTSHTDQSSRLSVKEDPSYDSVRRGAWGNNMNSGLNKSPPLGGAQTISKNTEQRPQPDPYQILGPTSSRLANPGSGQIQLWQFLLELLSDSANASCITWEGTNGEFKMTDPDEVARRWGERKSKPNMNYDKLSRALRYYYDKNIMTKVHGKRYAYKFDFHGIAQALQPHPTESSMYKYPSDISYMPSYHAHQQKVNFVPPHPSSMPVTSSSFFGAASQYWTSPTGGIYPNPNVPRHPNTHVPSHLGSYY
# Summary of the method: (§1)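 The binding signal reported is, for every hexamer, its read frequency for a factor over its read frequency for the tag-only sample. Reads came from pools of yeast-expressed, GST-fused human transcription factors on glutathione beads, barcoded with DNA and mixed with that sample, which were incubated with 200 nmole of a random double-stranded 16-mer DNA library in Tris/NaCl/DTT/glycerol buffer at room temperature for 30 min. After washing, the pools were crosslinked with 0.1% formaldehyde, proximity-ligated with BsaI/T4 ligase for 1 h at 37 °C, PCR-amplified and sequenced on an Illumina NextSeq500.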
# ELK1 = biological target: T2, ELK1 (Homo sapiens, UniProt P19419 1-428)
# T2 sequence: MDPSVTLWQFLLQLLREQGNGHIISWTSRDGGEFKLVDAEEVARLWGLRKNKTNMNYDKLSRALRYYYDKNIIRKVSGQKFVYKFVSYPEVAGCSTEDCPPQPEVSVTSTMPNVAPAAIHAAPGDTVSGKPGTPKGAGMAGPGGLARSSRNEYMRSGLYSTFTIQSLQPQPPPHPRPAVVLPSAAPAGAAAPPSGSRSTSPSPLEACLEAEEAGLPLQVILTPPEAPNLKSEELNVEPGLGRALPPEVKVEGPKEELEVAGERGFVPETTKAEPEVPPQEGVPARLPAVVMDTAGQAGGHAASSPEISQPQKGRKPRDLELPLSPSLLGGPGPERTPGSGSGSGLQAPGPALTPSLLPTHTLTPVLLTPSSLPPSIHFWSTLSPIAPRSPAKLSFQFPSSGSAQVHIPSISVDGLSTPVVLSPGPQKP
# Summary of the method: as §1
# GABPA = biological target: T3, GABPA (Homo sapiens, UniProt Q06546 1-454)
# T3 sequence: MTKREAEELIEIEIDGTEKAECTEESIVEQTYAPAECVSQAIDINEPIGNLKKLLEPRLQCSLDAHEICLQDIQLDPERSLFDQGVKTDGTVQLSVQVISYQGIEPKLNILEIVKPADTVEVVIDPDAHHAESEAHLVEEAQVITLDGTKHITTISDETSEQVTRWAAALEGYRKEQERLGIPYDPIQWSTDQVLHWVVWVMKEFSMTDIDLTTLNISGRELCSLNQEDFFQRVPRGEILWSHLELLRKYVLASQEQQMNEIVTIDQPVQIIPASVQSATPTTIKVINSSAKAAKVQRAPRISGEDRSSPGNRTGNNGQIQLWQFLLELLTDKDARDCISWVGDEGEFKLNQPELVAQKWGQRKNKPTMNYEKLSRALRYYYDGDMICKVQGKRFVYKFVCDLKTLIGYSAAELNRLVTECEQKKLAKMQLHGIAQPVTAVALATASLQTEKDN
# Summary of the method: as §1
# ERG = biological target: T4, ERG (Homo sapiens, UniProt P11308 1-479)
# T4 sequence: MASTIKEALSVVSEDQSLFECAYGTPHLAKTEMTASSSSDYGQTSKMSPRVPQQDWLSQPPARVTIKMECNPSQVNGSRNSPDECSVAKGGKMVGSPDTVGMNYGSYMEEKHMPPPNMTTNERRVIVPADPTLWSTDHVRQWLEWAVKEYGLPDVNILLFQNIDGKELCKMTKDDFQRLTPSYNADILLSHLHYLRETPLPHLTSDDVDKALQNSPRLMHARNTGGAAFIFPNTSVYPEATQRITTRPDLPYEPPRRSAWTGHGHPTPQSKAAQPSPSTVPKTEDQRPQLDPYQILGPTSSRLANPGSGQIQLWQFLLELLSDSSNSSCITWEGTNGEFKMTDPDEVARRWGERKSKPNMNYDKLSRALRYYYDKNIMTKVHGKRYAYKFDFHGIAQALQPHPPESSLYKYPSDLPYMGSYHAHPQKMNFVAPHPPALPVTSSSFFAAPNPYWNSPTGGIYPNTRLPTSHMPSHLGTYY
# Summary of the method: as §1
# ELF1 = ELF1 (Homo sapiens, UniProt P32519 1-619)
# Summary of the method: as §1
# EHF = biological target: T5, EHF (Homo sapiens, UniProt Q9NZC4 1-300)
# T5 sequence: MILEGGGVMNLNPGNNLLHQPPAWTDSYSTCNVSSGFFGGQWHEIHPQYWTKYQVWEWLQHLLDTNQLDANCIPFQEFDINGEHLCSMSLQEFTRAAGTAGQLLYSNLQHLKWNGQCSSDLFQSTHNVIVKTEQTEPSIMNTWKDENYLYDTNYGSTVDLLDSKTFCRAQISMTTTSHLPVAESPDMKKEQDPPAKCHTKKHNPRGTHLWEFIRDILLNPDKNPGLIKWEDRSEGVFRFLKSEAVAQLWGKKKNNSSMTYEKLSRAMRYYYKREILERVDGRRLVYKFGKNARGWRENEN
# Summary of the method: as §1
# SPI1 = SPI1 (Homo sapiens, UniProt P17947 1-270)
# Summary of the method: as §1
# SPIB = SPIB (Homo sapiens, UniProt Q01892 1-262)
# Summary of the method: as §1
# ELK3 = biological target: T6, ELK3 (Homo sapiens, UniProt P41970 1-407)
# T6 sequence: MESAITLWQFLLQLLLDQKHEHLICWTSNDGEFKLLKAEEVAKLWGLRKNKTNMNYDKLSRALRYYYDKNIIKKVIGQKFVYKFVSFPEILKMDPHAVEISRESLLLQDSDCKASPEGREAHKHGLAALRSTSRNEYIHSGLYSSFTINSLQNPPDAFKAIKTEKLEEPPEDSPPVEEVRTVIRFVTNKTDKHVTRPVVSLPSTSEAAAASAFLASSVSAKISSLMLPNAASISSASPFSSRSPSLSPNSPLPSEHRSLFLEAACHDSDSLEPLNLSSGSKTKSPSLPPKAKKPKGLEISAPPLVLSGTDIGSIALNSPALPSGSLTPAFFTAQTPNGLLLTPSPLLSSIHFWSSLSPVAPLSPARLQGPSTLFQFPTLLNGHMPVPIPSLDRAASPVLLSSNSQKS
# Summary of the method: as §1
# ELF1, sequence (P32519 whole entry): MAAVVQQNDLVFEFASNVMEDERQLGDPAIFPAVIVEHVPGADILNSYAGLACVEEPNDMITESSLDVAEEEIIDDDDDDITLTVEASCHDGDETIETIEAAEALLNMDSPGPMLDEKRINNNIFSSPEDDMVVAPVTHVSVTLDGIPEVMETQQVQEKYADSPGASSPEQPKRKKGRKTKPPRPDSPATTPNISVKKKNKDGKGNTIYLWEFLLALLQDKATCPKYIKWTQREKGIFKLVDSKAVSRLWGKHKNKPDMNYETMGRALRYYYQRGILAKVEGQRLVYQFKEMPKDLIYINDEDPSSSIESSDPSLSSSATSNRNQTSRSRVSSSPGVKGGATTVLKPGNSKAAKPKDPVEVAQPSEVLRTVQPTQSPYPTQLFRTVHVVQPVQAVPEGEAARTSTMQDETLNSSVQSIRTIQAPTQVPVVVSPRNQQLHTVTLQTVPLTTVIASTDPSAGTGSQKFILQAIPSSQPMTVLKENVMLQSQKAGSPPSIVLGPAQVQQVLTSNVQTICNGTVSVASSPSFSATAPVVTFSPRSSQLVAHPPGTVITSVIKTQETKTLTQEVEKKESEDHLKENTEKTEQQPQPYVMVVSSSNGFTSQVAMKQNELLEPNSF
# SPIB, sequence (Q01892 whole entry): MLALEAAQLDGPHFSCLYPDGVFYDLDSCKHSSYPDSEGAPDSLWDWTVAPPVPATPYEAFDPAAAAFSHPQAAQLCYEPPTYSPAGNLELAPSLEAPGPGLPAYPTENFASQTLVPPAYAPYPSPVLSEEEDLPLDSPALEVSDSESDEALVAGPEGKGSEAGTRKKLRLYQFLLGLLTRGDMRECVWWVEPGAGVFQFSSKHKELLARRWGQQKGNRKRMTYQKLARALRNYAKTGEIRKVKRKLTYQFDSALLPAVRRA
sequence,measurement,setting,value
AATAGT,binding signal,FLI1,"1.21 fold enrichment (6-mer frequency, TF over GST control)"
same,binding signal,ELK1,"1.2 fold enrichment (6-mer frequency, TF over GST control)"
same,binding signal,GABPA,"1.2 fold enrichment (6-mer frequency, TF over GST control)"
same,binding signal,ERG,"1.31 fold enrichment (6-mer frequency, TF over GST control)"
same,binding signal,ELF1,"1.19 fold enrichment (6-mer frequency, TF over GST control)"
same,binding signal,EHF,"1.23 fold enrichment (6-mer frequency, TF over GST control)"
same,binding signal,SPI1,"1.17 fold enrichment (6-mer frequency, TF over GST control)"
same,binding signal,SPIB,"1.22 fold enrichment (6-mer frequency, TF over GST control)"
same,binding signal,ELK3,"1.11 fold enrichment (6-mer frequency, TF over GST control)"
CTGCTA,binding signal,FLI1,"1.38 fold enrichment (6-mer frequency, TF over GST control)"
same,binding signal,ELK1,"1.53 fold enrichment (6-mer frequency, TF over GST control)"
same,binding signal,GABPA,"1.46 fold enrichment (6-mer frequency, TF over GST control)"
same,binding signal,ERG,"1.39 fold enrichment (6-mer frequency, TF over GST control)"
same,binding signal,ELF1,"1.47 fold enrichment (6-mer frequency, TF over GST control)"
same,binding signal,EHF,"1.5 fold enrichment (6-mer frequency, TF over GST control)"
same,binding signal,SPI1,"1.53 fold enrichment (6-mer frequency, TF over GST control)"
same,binding signal,SPIB,"1.43 fold enrichment (6-mer frequency, TF over GST control)"
same,binding signal,ELK3,"1.42 fold enrichment (6-mer frequency, TF over GST control)"
TCGATC,binding signal,FLI1,"1.31 fold enrichment (6-mer frequency, TF over GST control)"
same,binding signal,ELK1,"1.08 fold enrichment (6-mer frequency, TF over GST control)"
same,binding signal,GABPA,"1.14 fold enrichment (6-mer frequency, TF over GST control)"
same,binding signal,ERG,"1.18 fold enrichment (6-mer frequency, TF over GST control)"
same,binding signal,ELF1,"1.27 fold enrichment (6-mer frequency, TF over GST control)"
same,binding signal,EHF,"1.16 fold enrichment (6-mer frequency, TF over GST control)"
same,binding signal,SPI1,"1.11 fold enrichment (6-mer frequency, TF over GST control)"
same,binding signal,SPIB,"1.25 fold enrichment (6-mer frequency, TF over GST control)"
same,binding signal,ELK3,"1.27 fold enrichment (6-mer frequency, TF over GST control)"
AACCCC,binding signal,FLI1,"1.08 fold enrichment (6-mer frequency, TF over GST control)"
same,binding signal,ELK1,"1.17 fold enrichment (6-mer frequency, TF over GST control)"
same,binding signal,GABPA,"1.1 fold enrichment (6-mer frequency, TF over GST control)"
same,binding signal,ERG,"1.17 fold enrichment (6-mer frequency, TF over GST control)"
same,binding signal,ELF1,"1.16 fold enrichment (6-mer frequency, TF over GST control)"
same,binding signal,EHF,"1.21 fold enrichment (6-mer frequency, TF over GST control)"
same,binding signal,SPI1,"1.12 fold enrichment (6-mer frequency, TF over GST control)"
same,binding signal,SPIB,"1.18 fold enrichment (6-mer frequency, TF over GST control)"
same,binding signal,ELK3,"1.14 fold enrichment (6-mer frequency, TF over GST control)"
CTTGGA,binding signal,FLI1,"1.28 fold enrichment (6-mer frequency, TF over GST control)"
same,binding signal,ELK1,"1.15 fold enrichment (6-mer frequency, TF over GST control)"
same,binding signal,GABPA,"1.16 fold enrichment (6-mer frequency, TF over GST control)"
same,binding signal,ERG,"1.17 fold enrichment (6-mer frequency, TF over GST control)"
same,binding signal,ELF1,"1.27 fold enrichment (6-mer frequency, TF over GST control)"
same,binding signal,EHF,"1.13 fold enrichment (6-mer frequency, TF over GST control)"
same,binding signal,SPI1,"1.14 fold enrichment (6-mer frequency, TF over GST control)"
same,binding signal,SPIB,"1.2 fold enrichment (6-mer frequency, TF over GST control)"
same,binding signal,ELK3,"1.17 fold enrichment (6-mer frequency, TF over GST control)"
CTACTA,binding signal,FLI1,"1.32 fold enrichment (6-mer frequency, TF over GST control)"
same,binding signal,ELK1,"1.36 fold enrichment (6-mer frequency, TF over GST control)"
same,binding signal,GABPA,"1.34 fold enrichment (6-mer frequency, TF over GST control)"
same,binding signal,ERG,"1.24 fold enrichment (6-mer frequency, TF over GST control)"
same,binding signal,ELF1,"1.39 fold enrichment (6-mer frequency, TF over GST control)"
same,binding signal,EHF,"1.33 fold enrichment (6-mer frequency, TF over GST control)"
same,binding signal,SPI1,"1.32 fold enrichment (6-mer frequency, TF over GST control)"
same,binding signal,SPIB,"1.3 fold enrichment (6-mer frequency, TF over GST control)"
same,binding signal,ELK3,"1.37 fold enrichment (6-mer frequency, TF over GST control)"
GCCTTA,binding signal,FLI1,"1.15 fold enrichment (6-mer frequency, TF over GST control)"
same,binding signal,ELK1,"1.21 fold enrichment (6-mer frequency, TF over GST control)"
same,binding signal,GABPA,"1.26 fold enrichment (6-mer frequency, TF over GST control)"
same,binding signal,ERG,"1.21 fold enrichment (6-mer frequency, TF over GST control)"
same,binding signal,ELF1,"1.17 fold enrichment (6-mer frequency, TF over GST control)"
same,binding signal,EHF,"1.11 fold enrichment (6-mer frequency, TF over GST control)"
same,binding signal,SPI1,"1.13 fold enrichment (6-mer frequency, TF over GST control)"
same,binding signal,SPIB,"1.27 fold enrichment (6-mer frequency, TF over GST control)"
same,binding signal,ELK3,"1.15 fold enrichment (6-mer frequency, TF over GST control)"

# From article PMC7862700, “An all-to-all approach to the identification of sequence-specific readers for epigenetic DNA modifications on cytosine”
